# The panel holds about 83,000 compounds, 20% with a hit somewhere; the sample as a whole holds those more often.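 96-well plates, one dose, 48 hours. Percent growth reported; active if below 10.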 A number with no mark means an inactive call. Activity calls are given as the source filed them.
# Assays:
# Assay in all cases: NCI-60 one-dose screen, 48 h (100 = growth as untreated, 0 = no growth, -100 = all killed)
# Conditions in all cases: 10 µM unless noted
# NCI-H23 lung = system: NCI-H23 lung
# NCI-H226 lung = system: NCI-H226 lung
# NCI-H322M lung = system: NCI-H322M lung
# HOP-62 NSCLC = system: HOP-62 NSCLC
# NCI-H460 lung = system: NCI-H460 lung
# HOP-92 NSCLC = system: HOP-92 NSCLC
# NCI-H522 lung = system: NCI-H522 lung
# A549/ATCC NSCLC = system: A549/ATCC NSCLC
# 786-0 renal = system: 786-0 renal
# COLO 205 colon = system: COLO 205 colon
# DU-145 prostate = system: DU-145 prostate
# K-562 leukemia = system: K-562 leukemia
# MALME-3M melanoma = system: MALME-3M melanoma
# MDA-MB-231 breast = system: MDA-MB-231 breast
# RXF 393 renal = system: RXF 393 renal
# SF-268 CNS = system: SF-268 CNS
# SF-295 CNS = system: SF-295 CNS
# SF-539 CNS = system: SF-539 CNS
# UACC-257 melanoma = system: UACC-257 melanoma
# M14 melanoma = system: M14 melanoma
SMILES,growth (NCI-H23 lung),growth (NCI-H226 lung),growth (NCI-H322M lung),growth (HOP-62 NSCLC),growth (NCI-H460 lung),growth (HOP-92 NSCLC),growth (NCI-H522 lung),growth (A549/ATCC NSCLC),growth (786-0 renal),growth (COLO 205 colon),growth (DU-145 prostate),growth (K-562 leukemia),growth (MALME-3M melanoma),growth (MDA-MB-231 breast),growth (RXF 393 renal),growth (SF-268 CNS),growth (SF-295 CNS),growth (SF-539 CNS),growth (UACC-257 melanoma),growth (M14 melanoma)
NC1CC2CCCCC2CC1(O)c1ccccc1 (stereo not given),94.7%,92.2%,103%,106%,103%,88.6%,97.8%,99.3%,99.6%,106%,103%,92.4%,96.1%,99.8%,101%,102%,114%,99.1%,98%,100%
N#CC1(c2ccccc2)CCN(Cc2ccccc2)CC1,98.9%,101%,144%,106%,104%,51.8%,92.6%,99.5%,101%,105%,107%,98.3%,138%,110%,105%,94.9%,89.9%,107%,115%,106%
COC(=O)[C@@H](C)C[C@H](Cc1ccccc1)NC(=O)c1nc([C@@H](C[C@H](C(C)C)N(C)C(=O)[C@@H](NC(=O)[C@H]2CCCN2C)C(C)C)OC(C)=O)sc1C,31.8%,43.4%,35.2%,21.1%,7.21% (active),8.77% (active),-23.7% (active),16.1%,14.3%,-74.2% (active),17.7%,9.29% (active),54.4%,14.1%,39%,30.6%,10.6%,-8.41% (active),51.1%,1.43% (active)
CCCCCSC1C2C(=O)C(Br)=CC13CCNc1c(O)c4c5c(c13)=[N+]2CCC=5C=N4 (stereo not given),-17.1% (active),-5.15% (active),2.94% (active),-73.2% (active),-33.7% (active),-56.1% (active),-64.4% (active),-52.1% (active),-50.3% (active),-76.5% (active),-100% (active),-32% (active),-99.5% (active),-7.12% (active),-28.5% (active),-51.7% (active),20.9%,-79.6% (active),-79.6% (active),-92.6% (active)
O=[N+]([O-])CC(c1ccccc1Cl)c1c(-c2ccccc2)[nH]c2ccccc12 (stereo not given),53.8%,30.9%,42.7%,30.3%,22.9%,36.1%,-10.9% (active),31.5%,25.2%,15%,43.7%,12.4%,42.1%,46.2%,27.8%,50.1%,24.3%,27.2%,48.9%,21.3%
CN1CCC(c2c[nH]c3ccccc23)C1 (stereo not given),88.9%,106%,118%,84.3%,124%,92.9%,79.5%,122%,99.3%,108%,110%,109%,112%,103%,128%,111%,105%,127%,55.5%,93%
CC[C@H](C)[C@H](NC(=O)C12C3C4C1C1C2C3C41NC)C(=O)N(C)[C@H](C[C@@H](OC(C)=O)c1nc(C(=O)N[C@@H](Cc2ccccc2)C[C@H](C)C(=O)OC)cs1)C(C)C (stereo not given in full),31.6%,41.4%,51.9%,16.9%,6.43% (active),34.1%,-4.71% (active),31.4%,19.1%,-15.5% (active),7.38% (active),9.19% (active),50.1%,29.1%,39.4%,30%,19.4%,-5.82% (active),42.1%,-14.4% (active)
CCn1cnc2c(Nc3cccc(Cl)c3)nc(N[C@@H]3CCCC[C@@H]3N)nc21,-21.5% (active),10.6%,15.4%,-11.1% (active),1.68% (active),-9.78% (active),-32.4% (active),-7.67% (active),1.83% (active),-67.6% (active),6.73% (active),-2.92% (active),15%,-22.3% (active),-44.5% (active),0.266% (active),9.85% (active),-5.76% (active),14.1%,-45.8% (active)
